46 compounds from PubChem BioAssay AID651640 (Broad Institute, 2012) can be followed below.

The whole screen tested about 350,000 compounds, of which about 6,000 (1.7%) were called active. Inconclusive results (about 5%) are left out. The sample holds actives, similar compounds and a random draw of the others, so the mix is not that of the screen. Cut-off read from the data, not from the text of the source: active = CPE inhibition above about 20% (passing the limit was not always enough); inconclusive = no clear call, values can overlap the other calls; tested in BHK-21 cells.

A short description of the assay: inhibitors of DENV2 cytopathic effect, primary screen, cell-based, plate reader, single concentration (AID 651640).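 Note: 0% = median of neutral control wells and 100% = median of positive control wells.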 The conditions noted are these: DENV2-infected cells, cytopathic effect rescue, at 9.99 µM, stronger effect = higher value. For orientation: Cytopathic effects are the visible damage that an infection or toxin causes in cultured cells.
For `CCOC(=O)[C@H]1[C@H]2COc3cc(OC)ccc3[C@@H]2N2C(=O)CN(Cc3ccc(Cl)cc3)C(=O)[C@@]12C`, the CPE inhibition was -5.6% (inactive).
The same measure for `COc1ccc(CCNC(=S)N2CCN(S(=O)(=O)c3ccc(Cl)cc3)CC2)cc1`: 0.363% (inactive).
The result for `CC(C)NC(=O)N(C)C[C@H]1Oc2ccc(NS(C)(=O)=O)cc2CC(=O)N([C@@H](C)CO)C[C@H]1C` reads -8.84% (inactive); that for `COc1ccc(NC(=O)Nc2cccc3c2O[C@H](CN(C)S(=O)(=O)c2ccc(F)cc2)[C@H](C)CN([C@H](C)CO)C3=O)cc1`, -3.75% (inactive).
Turning to `CO[C@@H]1CN(C)C(=O)c2ccc(NS(=O)(=O)c3c(C)noc3C)cc2OC[C@H](C)NC[C@@H]1C`, the CPE inhibition was -11.3% (inactive).
The same measure for `COc1cccc(S(=O)(=O)N2C[C@@H](O)COC[C@H]3O[C@H](CC(=O)N4CCCCC4)CC[C@@H]32)c1`: -9.51% (inactive); for `C[C@@H]1CN([C@H](C)CO)C(=O)c2cccc(NC(=O)Nc3ccc4c(c3)OCO4)c2O[C@H]1CN(C)S(=O)(=O)c1ccccc1`: -7.78% (inactive).
The same measure for `O=C(C[C@@H]1CC[C@@H]2[C@H](COC[C@H](O)CN2S(=O)(=O)c2ccc(Cl)cc2)O1)N[C@@H]1CCN(Cc2ccccc2)C1`: 3.99% (inactive); for `CCC(=O)Nc1ccc2c(c1)OC[C@@H](C)N(Cc1cncnc1)C[C@H](C)[C@@H](OC)CN(C)C2=O`: 0.095% (inactive).
The same measure for `C[C@H]1CN([C@@H](C)CO)C(=O)c2cccc(NC(=O)Nc3ccccc3)c2O[C@H]1CN(C)S(=O)(=O)c1ccc(Cl)cc1`: 29.2% (active); for `CC1(C)CN(CCc2ccccc2)C(=O)[C@H]1CC(=O)Nc1ccc(Br)cc1`: 0.989% (inactive).
As for `O=C(N[C@@H]1CC[C@@H](CCn2cc(-c3ccccn3)nn2)O[C@@H]1CO)c1ccccc1`, the CPE inhibition was -2.85% (inactive).
`CCNC(=O)C[C@@H]1CC[C@H]2[C@@H](COc3ccc(NC(=O)NC(C)C)cc3C(=O)N2C)O1`: the CPE inhibition was -7.53% (inactive).
Turning to `CCOC(=O)[C@]12CCCC=C1N(Cc1ccc3c(c1)OCO3)C(=O)[C@H](CC(=O)N1CCN(C(=O)c3ccco3)CC1)C2`, the CPE inhibition was -2.94% (inactive).
The same measure for `CN1c2ccc(Br)cc2[C@@H]2[C@@H](CCN2C(=O)C2CCCC2)[C@H]1CO`: 99.1% (active); for `COCC(=O)N1CCCCN2[C@H](CO)[C@@H](c3ccc(-c4ccc(OC)cc4)cc3)[C@@H]2C1`: -7.09% (inactive).
`C[C@H]1CCCCO[C@@H](CN(C)Cc2ccc3c(c2)OCO3)[C@@H](C)CN([C@@H](C)CO)C(=O)c2cc(NC(=O)Nc3ccc(F)cc3)ccc2O1`: the CPE inhibition is 23% (active).
For the compound `COCC#Cc1ccc([C@@H]2[C@@H](CO)N3C(=O)CN(C(=O)C4CCCC4)C[C@@H]23)cc1`, the CPE inhibition was -7.7% (inactive).
The result for `C[C@@H]1CN([C@@H](C)CO)C(=O)c2cccc(NC(=O)NC3CCCCC3)c2O[C@@H]1CN(C)CC1CCCCC1` reads 12.9% (inactive).
The result for `C[C@@H]1CN([C@@H](C)CO)C(=O)c2cccc(NC(=O)CCCCCC(=O)Nc3ccccc3N)c2O[C@H]1CN(C)C(=O)Nc1ccccc1` reads 4.08% (inactive); that for `C[C@@H]1CCCCO[C@H](CN(C)S(=O)(=O)c2cccs2)[C@@H](C)CN([C@H](C)CO)C(=O)c2cc(NC(=O)Nc3ccccc3)ccc2O1`, 9.31% (inactive).
The same measure for `CC(C)NC(=O)Nc1ccc2c(c1)C(=O)N(C)[C@H]1CC[C@H](CC(=O)NCC3CCCCC3)O[C@@H]1CO2`: -11% (inactive); for `COc1ccc(NC(=O)N2C[C@H](O)COC[C@H]3O[C@@H](CC(=O)NC4Cc5ccccc5C4)CC[C@@H]32)cc1`: -9.25% (inactive); for `C/C=C/c1ccc([C@@H]2[C@@H](CO)N(C(=O)c3ccccc3)C23CN(C(C)=O)C3)cc1`: 70.8% (active).
Consider `C[C@@H]1CN([C@@H](C)CO)S(=O)(=O)c2ccc(C#CC(C)(C)O)cc2O[C@H]1CN(C)C(=O)CN(C)C`, for which the CPE inhibition was 14.1% (inactive).
The result for `C[C@@H]1CN([C@H](C)CO)C(=O)c2cc(NC(=O)Nc3ccccc3)ccc2O[C@@H](C)CCCCO[C@H]1CN(C)Cc1ccc(C(F)(F)F)cc1` reads -1.92% (inactive); that for `COC(=O)C1=C(C)N(Cc2cccc(C(F)(F)F)c2)C(=NCc2ccccc2)NC1c1ccc(Cl)cc1` (stereo unspecified), 27.3% (active).
The same measure for `CN(C)C(=O)C[C@@H]1C[C@@H]2c3cc(NC(=O)NC4CCCCC4)ccc3O[C@@H]2[C@H](CO)O1`: -9.26% (inactive).
The same measure for `COC(=O)N1Cc2ccnnc2CC1c1ccccc1Br` (stereo unspecified): -2.73% (inactive); for `C=CCN=C1NC(c2cccc(C(F)(F)F)c2)C(C(=O)OC)=C(C)N1C` (stereo unspecified): 2.58% (inactive); for `CC(C)CNc1cccc2c1S(=O)(=O)N[C@H](C)CO2`: 2.95% (inactive).
For the compound `CO[C@H]1CN(C)C(=O)c2cc(NC(=O)C3CC3)ccc2OC[C@@H](C)NC[C@H]1C`, the CPE inhibition was -4.67% (inactive).
As to `CC(=O)N1CC2(C1)[C@@H](c1ccccc1)[C@@H](CO)N2C(=O)c1cnccn1`, the CPE inhibition was -5.39% (inactive).
`COc1ccccc1NC(=O)N1C[C@H]2[C@@H](c3ccccc31)[C@H](CO)N2Cc1ccc2c(c1)OCO2`: the CPE inhibition was 55.6% (active).
For the compound `Cc1ccc(F)cc1S(=O)(=O)N[C@@H]1CCN(Cc2ccc(-c3ccccc3)cc2)C1`, the CPE inhibition was -7.61% (inactive).
The same measure for `COCC#Cc1cnc2c(c1)C(=O)N([C@@H](C)CO)C[C@@H](C)[C@H](CN(C)C(=O)C1CCOCC1)O2`: 4.93% (inactive); for `CCCNC(=O)C[C@H]1C[C@@H]2c3cc(NC(=O)COC)ccc3O[C@@H]2[C@@H](CO)O1`: -2.37% (inactive); for `CCOC(=O)[C@]12CCC=C1N(Cc1ccccc1)C(=O)[C@H](CC(=O)N1CCCC1)C2`: 29.8% (active).
Consider `O=C1CCC/C=C\C[C@@H](CC(=O)N(CCO)Cc2ccccc2)C(=O)NCCO1`, for which the CPE inhibition was -1.93% (inactive).
The result for `[N-]=[N+]=Nc1ccccc1C[C@@]1(C(=O)NCc2ccccc2)N=C(c2ccc(OCCCO)cc2)O[C@@H]1c1ccccc1` reads 33.8% (active); that for `CN1C(=O)c2cc(NC(=O)C3CCOCC3)ccc2OC[C@H]2O[C@@H](CC(=O)NCC3CCCCC3)CC[C@@H]21`, 1.63% (inactive); that for `C[C@@H]1CN([C@@H](C)CO)C(=O)c2cccc(NC(=O)c3ccc(-c4nccs4)cc3)c2O[C@@H]1CN(C)S(=O)(=O)c1ccccc1`, -5.21% (inactive).
The same measure for `CC(=O)N1[C@H](CN(CC2CCC2)C(=O)CN(C)C)[C@@H](c2ccccc2)[C@@H]1CO`: -6.71% (inactive).
For `COc1ccccc1C#Cc1ccc([C@H]2[C@H](CO)N3CCCCN(C(=O)C4CCC4)C[C@@H]23)cc1`, the CPE inhibition is -8.41% (inactive).
The same measure for `C=CCOc1ccccc1CNn1c(C)n[nH]c1=S`: 25.4% (active); for `C[C@@H]1CCCCO[C@@H](CN(C)C(=O)Nc2ccc(F)cc2)[C@H](C)CN([C@@H](C)CO)C(=O)c2cc(NS(=O)(=O)c3ccccc3)ccc2O1`: -1.25% (inactive).
